Results: PubChem BioAssay
Activity calls are given as the source filed them. Unless noted, the rule behind the calls is not given here.

Columns and labels:
[1] = tested on: XIP peptide (Xip251-270) binding; test: small-molecule binders of XIP peptide, primary screen, biochemical, small-molecule microarray, fluorescence 635/667 nm, 0.1 µg/mL protein (AID 1182); settings: fluorescent protein binding, 635 nm, higher = more signal, called active from +8 up or from −8 down
XIP peptide (Xip251-270) = test: small-molecule binders of XIP peptide, primary screen, biochemical, small-molecule microarray, fluorescence 635/667 nm, 0.5 µg/mL protein (AID 1183); settings: small-molecule microarray binding, fluorescence 635 nm; higher = more signal
[2] = Plasmodium falciparum growth inhibition, primary screen, strain 3D7, DAPI fluorescence, 100 nL (AID 1184);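 note: parasites grown inside human red blood cells in medium with human serum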; settings: P. falciparum 3D7 growth, 3 d, higher = more signal
[3] = biological target: Homeobox protein Hox-A13 (Mus musculus) (UniProt Q62424); test: inhibitors of HoxA13-DNA binding, primary screen, biochemical, fluorescence polarization, labeled oligonucleotide (AID 1185); settings: 15 min, higher = more signal, called active from +8 up or from −8 down
[4] = inhibitors of hydroxyurea-induced Chk1 phosphorylation, primary screen, imaging, HeLa, phospho-Chk1 antibody, percent positive cells (AID 1186); settings: hydroxyurea-induced phospho-Chk1 immunofluorescence imaging, higher = more signal
[5] = inhibitors of hydroxyurea-induced Chk1 phosphorylation, primary screen, imaging, HeLa, phospho-Chk1 nuclear intensity (AID 1187); settings: hydroxyurea-induced phospho-Chk1 immunofluorescence imaging, higher = more signal

Sequence of Homeobox protein Hox-A13 (Mus musculus) (Q62424 whole entry, looked up): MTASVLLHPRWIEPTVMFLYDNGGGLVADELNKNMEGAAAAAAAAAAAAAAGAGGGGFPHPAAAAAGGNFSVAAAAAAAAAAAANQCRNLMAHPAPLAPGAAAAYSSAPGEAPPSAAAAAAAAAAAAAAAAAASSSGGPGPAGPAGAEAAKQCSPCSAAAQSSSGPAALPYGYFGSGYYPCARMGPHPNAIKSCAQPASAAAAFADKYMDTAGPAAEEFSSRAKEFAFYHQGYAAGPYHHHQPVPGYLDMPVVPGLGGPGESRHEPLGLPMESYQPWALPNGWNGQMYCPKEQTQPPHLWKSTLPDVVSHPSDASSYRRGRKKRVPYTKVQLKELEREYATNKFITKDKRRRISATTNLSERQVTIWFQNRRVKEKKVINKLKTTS

Which composite z-score [1] does the source give for `CN1C(=O)C2C=CC(C(O)c3c(F)cccc3Cl)N(NC(=O)OC(C)(C)C)C2C1=O` (stereo unspecified) here?
The composite z-score was 1.69 (inactive).

What about the composite z-score (XIP peptide (Xip251-270)) of the same molecule?
Its composite z-score is 0.836.

And the z-score [2]?
Its z-score is 0.436.

What about the z-score [3] of the same molecule?
The z-score was -1.51 (inactive).

What about the z-score [4] of the same molecule?
The z-score was 0.0188 (inactive).

And the z-score [5]?
Its z-score is 0.0545 (inactive).

With `COC(=O)C(CC#Cc1ccc2c(c1)[C@]1(C(=O)N2)[C@H](c2ccc(O)cc2)N2[C@H](c3ccccc3)[C@H](c3ccccc3)OC(=O)[C@H]2[C@@H]1C(=O)N1CCN(c2ncccn2)CC1)C(=O)OC` as the molecule, how does the composite z-score [1] read?
Its composite z-score is 0.655 (inactive).

What about the composite z-score (XIP peptide (Xip251-270)) of the same molecule?
Its composite z-score is 0.826.

And the z-score [2]?
Its z-score is -2.26.

And the z-score [3]?
The z-score was -1.65 (inactive).

And the z-score [4]?
Its z-score is -0.231 (inactive).

What about the z-score [5] of the same molecule?
The z-score was -0.514 (inactive).

With `COCCOC(=O)N1C(=O)[C@@]2(c3ccccc31)[C@H](C(N)=O)[C@H]1C(=O)O[C@H](c3ccccc3)[C@H](c3ccccc3)N1[C@@H]2c1ccc(O)cc1` as the molecule, how does the composite z-score [1] read?
The composite z-score was -0.114 (inactive).

And the composite z-score (XIP peptide (Xip251-270))?
Its composite z-score is 0.726.

What about the z-score [2] of the same molecule?
Its z-score is 0.373.

What about the z-score [3] of the same molecule?
The z-score was -4.73 (inactive).

What about the z-score [4] of the same molecule?
Its z-score is -0.0504 (inactive).

What about the z-score [5] of the same molecule?
Its z-score is -0.194 (inactive).

For `[N-]=[N+]=NCc1ccccc1[C@@H]1OC(c2ccc(OCCCO)cc2)=N[C@]1(CCS(=O)(=O)c1ccccc1)C(=O)N1CCOCC1`, which composite z-score [1] is on record?
The composite z-score was 1.06 (inactive).

And the composite z-score (XIP peptide (Xip251-270))?
Its composite z-score is 0.712.

What about the z-score [2] of the same molecule?
The z-score was -2.36.

And the z-score [3]?
Its z-score is -1.69 (inactive).

And the z-score [4]?
Its z-score is -0.535 (inactive).

What about the z-score [5] of the same molecule?
Its z-score is -0.137 (inactive).

For `C=CC[C@]12N=C(c3ccc(OCCCO)cc3)O[C@H]1c1ccccc1N(CCS(=O)(=O)c1ccccc1)C2=O`, which composite z-score [1] is on record?
Its composite z-score is 3.59 (inactive).

And the composite z-score (XIP peptide (Xip251-270))?
Its composite z-score is 0.708.

What about the z-score [2] of the same molecule?
The z-score was -1.57.

What about the z-score [3] of the same molecule?
The z-score was -2.59 (inactive).

What about the z-score [4] of the same molecule?
Its z-score is -0.382 (inactive).

What about the z-score [5] of the same molecule?
Its z-score is -0.315 (inactive).

For `COc1ccc([Si](C)(C)[C@@H]2[C@@H](CCO)O[C@]3(C(=O)N(Cc4cccc(N5CCOC5=O)c4)c4ccccc43)[C@H]2C)cc1`, which composite z-score [1] is on record?
Its composite z-score is 0.473 (inactive).

What about the composite z-score (XIP peptide (Xip251-270)) of the same molecule?
Its composite z-score is 0.332.

What about the z-score [2] of the same molecule?
The z-score was -2.54.

And the z-score [3]?
Its z-score is -4.2 (inactive).

And the z-score [4]?
The z-score was -0.609 (inactive).

And the z-score [5]?
The z-score was -0.553 (inactive).

With `CC(=O)Nc1cc(Br)ccc1C(=O)NCc1ccccc1` as the molecule, how does the composite z-score [1] read?
The composite z-score was 0.137 (inactive).

What about the composite z-score (XIP peptide (Xip251-270)) of the same molecule?
The composite z-score was 0.201.

What about the z-score [2] of the same molecule?
The z-score was 1.3.

What about the z-score [3] of the same molecule?
Its z-score is -0.77 (inactive).

And the z-score [4]?
The z-score was 0.0852 (inactive).

What about the z-score [5] of the same molecule?
Its z-score is 0.516 (inactive).

Which composite z-score [1] does the source give for `C=C(CCCC)C(=O)CC[C@H](OC(=O)c1cccnc1)c1ccc(OCCO)cc1` here?
Its composite z-score is 0.0908 (inactive).

And the composite z-score (XIP peptide (Xip251-270))?
The composite z-score was -0.543.

What about the z-score [2] of the same molecule?
The z-score was -2.96.

What about the z-score [3] of the same molecule?
The z-score was -5.21 (inactive).

What about the z-score [4] of the same molecule?
Its z-score is 0.457 (inactive).

What about the z-score [5] of the same molecule?
Its z-score is 0.433 (inactive).

Which composite z-score [1] does the source give for `O=C1OCCC/C=C\[C@H]2OC34C=CCN(c5ccc6ccccc6c5)C(=O)[C@H]3N(CCCCCO)C(=O)[C@@H]4C12` (stereo partly specified) here?
Its composite z-score is 0.0867 (inactive).

What about the composite z-score (XIP peptide (Xip251-270)) of the same molecule?
The composite z-score was 0.0861.

What about the z-score [2] of the same molecule?
Its z-score is 1.73.

What about the z-score [3] of the same molecule?
The z-score was -4.94 (inactive).

And the z-score [4]?
The z-score was 0.715 (inactive).

And the z-score [5]?
Its z-score is -0.0708 (inactive).

For `CCOC(=O)C1=CC[C@@H](c2ccccc2)N(S(=O)(=O)c2ccc(C)cc2)[C@H]1c1ccc(CC)cc1`, which composite z-score [1] is on record?
The composite z-score was -0.223 (inactive).

What about the composite z-score (XIP peptide (Xip251-270)) of the same molecule?
The composite z-score was 0.487.

What about the z-score [2] of the same molecule?
Its z-score is -1.89.

What about the z-score [3] of the same molecule?
The z-score was 0.868 (inactive).

What about the z-score [4] of the same molecule?
The z-score was -0.0619 (inactive).

And the z-score [5]?
Its z-score is -0.606 (inactive).

Which results are given for `CN(C)C(=O)[C@]1(Cc2ccccc2)N=C(c2ccc(OCCCO)cc2)O[C@@H]1c1ccccc1N=[N+]=[N-]`?
composite z-score [1]: 0.79 (inactive); composite z-score (XIP peptide (Xip251-270)): 0.708; z-score [2]: -2.31; z-score [3]: -5.85 (inactive); z-score [4]: -0.366 (inactive); z-score [5]: -0.903 (inactive)

With `COCCOC(=O)N1C(=O)[C@@]2(c3cc(C#CC4(O)CCCCCC4)ccc31)[C@H](C(=O)Nc1nc3ccccc3s1)[C@H]1C(=O)O[C@H](c3ccccc3)[C@H](c3ccccc3)N1[C@@H]2c1ccccc1OCCO` as the molecule, how does the composite z-score [1] read?
The composite z-score was 1.77 (inactive).

And the composite z-score (XIP peptide (Xip251-270))?
The composite z-score was 0.748.

And the z-score [2]?
The z-score was -1.43.

What about the z-score [3] of the same molecule?
Its z-score is 2.95 (inactive).

And the z-score [4]?
Its z-score is 0.203 (inactive).

And the z-score [5]?
Its z-score is 0.693 (inactive).

With `COC(=O)[C@@]1(Cc2ccc(OC)cc2)[C@H]2c3cc(C(=O)N(C)C)n(Cc4ccc(C(F)(F)F)nc4)c3C[C@H]2CN1C(=O)c1ccccc1` as the molecule, how does the composite z-score [1] read?
Its composite z-score is 0.233 (inactive).

And the composite z-score (XIP peptide (Xip251-270))?
The composite z-score was 0.497.

What about the z-score [2] of the same molecule?
Its z-score is 0.526.

What about the z-score [3] of the same molecule?
The z-score was -3.56 (inactive).

And the z-score [4]?
The z-score was 0.832 (inactive).

And the z-score [5]?
The z-score was 0.858 (inactive).

Which composite z-score [1] does the source give for `CN1C(=O)C2C=CC(C(O)c3ccc(F)cc3)N(N(c3ccccc3)c3ccccc3)C2C1=O` (stereo unspecified) here?
The composite z-score was -0.0116 (inactive).

And the composite z-score (XIP peptide (Xip251-270))?
The composite z-score was -0.0807.

And the z-score [2]?
Its z-score is 0.988.

And the z-score [3]?
The z-score was -3.45 (inactive).

And the z-score [4]?
Its z-score is 1.17 (inactive).

What about the z-score [5] of the same molecule?
The z-score was 0.568 (inactive).

Which results are given for `COc1cc2c(cc1O)C=[N+](Cc1cc3c(cc1Br)OCO3)CC2`?
composite z-score [1]: -0.105 (inactive); composite z-score (XIP peptide (Xip251-270)): 1.1; z-score [2]: -1.88; z-score [3]: -3.19 (inactive); z-score [4]: -0.126 (inactive); z-score [5]: -0.203 (inactive)

Which composite z-score [1] does the source give for `C[N+](C)(C)CCCC[C@@H]1NC(=O)[C@@H]2C[C@H](C(=O)NCCCCCCNC(=O)CS)[C@H](c3ccc(O)cc3)N2C1=O` here?
Its composite z-score is 0.307 (inactive).

What about the composite z-score (XIP peptide (Xip251-270)) of the same molecule?
Its composite z-score is 0.496.

What about the z-score [2] of the same molecule?
Its z-score is 0.504.

And the z-score [3]?
Its z-score is -1.32 (inactive).

What about the z-score [4] of the same molecule?
Its z-score is 0.146 (inactive).

What about the z-score [5] of the same molecule?
The z-score was 0.32 (inactive).
